Measured values: ChEMBL document CHEMBL1201862, “PubChem BioAssay data set” (2004)
In all, about 400,000 compounds went through this assay and about 2,100 (0.53%) were called active. Inconclusive results (about 14%) are left out. No rule for the calls is given here. The entries come from a sample that favours actives as a whole.

Each molecule was assayed against Ataxin-2 (Homo sapiens) (UniProt Q99700) (assay: qHTS for Inhibitors of ATXN expression.).
Ataxin-2 (Homo sapiens), sequence (Q99700 whole entry): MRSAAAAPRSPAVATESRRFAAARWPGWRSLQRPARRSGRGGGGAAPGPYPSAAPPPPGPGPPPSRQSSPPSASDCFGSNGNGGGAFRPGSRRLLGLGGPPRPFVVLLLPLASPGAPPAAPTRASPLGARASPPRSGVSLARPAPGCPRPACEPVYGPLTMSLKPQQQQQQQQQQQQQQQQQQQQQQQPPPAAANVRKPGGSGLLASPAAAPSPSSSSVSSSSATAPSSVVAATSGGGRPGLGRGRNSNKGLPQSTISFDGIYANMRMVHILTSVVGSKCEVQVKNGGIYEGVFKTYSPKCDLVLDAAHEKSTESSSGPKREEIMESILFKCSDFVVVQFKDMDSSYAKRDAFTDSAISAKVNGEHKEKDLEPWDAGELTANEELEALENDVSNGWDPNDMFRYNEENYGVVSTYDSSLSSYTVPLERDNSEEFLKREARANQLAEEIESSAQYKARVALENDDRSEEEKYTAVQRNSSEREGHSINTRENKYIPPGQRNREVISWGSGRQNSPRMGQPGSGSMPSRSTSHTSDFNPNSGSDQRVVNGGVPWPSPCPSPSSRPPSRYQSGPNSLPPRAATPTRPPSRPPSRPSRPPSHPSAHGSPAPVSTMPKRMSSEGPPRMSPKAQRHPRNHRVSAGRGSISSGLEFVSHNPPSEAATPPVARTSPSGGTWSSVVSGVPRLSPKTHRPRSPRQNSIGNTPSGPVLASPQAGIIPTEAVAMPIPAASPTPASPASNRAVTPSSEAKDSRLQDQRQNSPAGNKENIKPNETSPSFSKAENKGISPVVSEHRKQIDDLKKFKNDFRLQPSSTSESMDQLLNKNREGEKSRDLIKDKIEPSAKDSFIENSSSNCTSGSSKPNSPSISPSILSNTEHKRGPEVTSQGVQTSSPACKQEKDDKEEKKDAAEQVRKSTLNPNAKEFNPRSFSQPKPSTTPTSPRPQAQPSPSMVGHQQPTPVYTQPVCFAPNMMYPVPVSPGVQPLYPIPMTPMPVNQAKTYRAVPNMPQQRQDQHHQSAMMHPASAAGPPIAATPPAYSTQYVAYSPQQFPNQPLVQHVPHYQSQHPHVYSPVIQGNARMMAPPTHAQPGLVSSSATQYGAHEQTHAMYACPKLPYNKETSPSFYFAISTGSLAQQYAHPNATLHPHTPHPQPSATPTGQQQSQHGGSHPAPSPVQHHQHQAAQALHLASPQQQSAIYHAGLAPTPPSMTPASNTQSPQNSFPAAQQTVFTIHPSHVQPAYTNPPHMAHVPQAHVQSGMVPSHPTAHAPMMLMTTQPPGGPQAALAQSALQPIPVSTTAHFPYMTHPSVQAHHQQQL
Type: functional
For `CC(=O)CC1OC(O)=C(Br)/C1=N/Cc1ccccc1` (stereo not drawn), the Potency was 20 µM (active).
In the case of `CCC(=O)OCCNc1cc(Sc2nccn2C)c2nonc2c1[N+](=O)[O-]`, the Potency was 35.5 µM (active).
For `CCc1nccn1C(=O)c1cnn2c(C(F)F)cc(-c3ccc(C)cc3)nc12`, the Potency was 31.6 µM (active).
With `COc1ccc(-n2cc(C(=O)c3cc(Cl)ccc3O)cc(C#N)c2=O)cc1` the Potency was “inactive”.
`CCC1(C)Cc2ccccc2-c2ncnc(O)c21` (stereo not drawn) was tested, and the Potency was “inactive”.
For `COc1ccccc1CCNC(=O)Cc1c(C)c2ccc(O)cc2oc1=O`, the Potency was “inactive”.
With `Clc1ccc(-c2cn3nc4c(nc3n2)CCCC4)cc1` the Potency was “inactive”.
In the case of `CCOc1ccc2c(c1)C(N(CCN1CCOCC1)C(=O)Nc1ccccc1)CC(C)(C)O2` (stereo not drawn), the Potency was “inactive”.
`N#Cc1c2ccc(O)cc2n2ccccc12` was tested, and the Potency was “inactive”.
`O=C(N/N=C/c1ccc(O)cc1)Nc1cccc2nsnc12` was tested, and the Potency was “inactive”.
In the case of `CCOc1ccc(-c2nc(O)c3c(-c4cccs4)csc3n2)cc1`, the Potency was “inactive”.
`O=[N+]([O-])c1ccc(C2=CSC3=NCCN23)cc1` was tested, and the Potency was “inactive”.
`COc1ccc(CN2COc3ccc4c(-c5ccccc5)cc(=O)oc4c3C2)cc1OC` was tested, and the Potency was “inactive”.
For `O=C(CCS(=O)(=O)c1ccccc1)N(CCCN1CCOCC1)c1nc2c(F)cccc2s1`, the Potency was 31.6 µM (active).
With `C1=C(c2ccccc2)Nc2ncnn2C1c1ccccc1` (stereo not drawn) the Potency was “inactive”.
For `Cc1ccc(N2C(=O)C3C(C(=O)c4ccccc4)=NN(c4ccccc4)C3C2=O)cc1` (stereo not drawn), the Potency was “inactive”.
In the case of `CCCCN(C)CC(O)Cn1cc(/C=C/C(=O)c2ccc(Br)cc2)c2ccccc21` (stereo not drawn), the Potency was “inactive”.
In the case of `NC(=O)CC(NC(=O)c1ccc(Br)cc1)c1ccc(N2CCCCCCC2)c([N+](=O)[O-])c1` (stereo not drawn), the Potency was 31.6 µM (active).
In the case of `CS(=O)(=O)c1nc(-c2ccccc2)cc(C(F)(F)F)n1`, the Potency was 35.5 µM (active).
`Cc1c(CC(=O)NCc2ccccc2)c(=O)oc2c(C)c(O)ccc12` was tested, and the Potency was “inactive”.
In the case of `CC1C(=O)N(Cc2cn(CCC3OCCO3)nn2)CCS(=O)(=O)N1Cc1ccc(-c2ccc(Cl)c(Cl)c2)cc1` (stereo not drawn), the Potency was 31.6 µM (active).
For `CNC(=O)c1ccc(-c2sc3nc(N4CCOCC4)c4c(c3c2N)CCCC4)o1`, the Potency was “inactive”.
`CC(=O)Oc1c(-c2ccco2)oc2ccccc2c1=O` was tested, and the Potency was “inactive”.
For `COc1cccc(Nc2nc(N)c([N+](=O)[O-])c(NCc3ccccc3)n2)c1`, the Potency was 31.6 µM (active).
In the case of `FC(F)(F)c1cc(CO[C@@H]2CCCN[C@@H]2c2ccccc2)cc(C(F)(F)F)c1`, the Potency was 35.5 µM (active).
With `CC(C)C[C@@H](CN1CCC[C@H]1CN1C(=O)C(=O)NC[C@@H]1Cc1ccccc1)N1C[C@H](Cc2ccccc2)N(CC2CCCCCC2)C(=O)C1=O` the Potency was 20 µM (active).
With `CN(C)/C=N/C(=S)Nc1cc(Cl)cc(Cl)c1` the Potency was “inactive”.
With `CCc1ccc(NC(=O)COc2ccc(/C=C(/C#N)c3nc4ccccc4[nH]3)cc2OC)cc1` the Potency was “inactive”.
In the case of `CCN1C(=O)/C(=C/C2=Cc3ccccc3OC2C)SC1=S` (stereo not drawn), the Potency was “inactive”.
In the case of `Cn1/c(=N/N=C/c2ccccn2)sc2ccccc21`, the Potency was “inactive”.
In the case of `COc1ccc(C2C=C(c3ccccc3)Nc3nc(NC(C)=O)nn32)cc1` (stereo not drawn), the Potency was “inactive”.
`COc1ccccc1/C=C/c1nc(C#N)c(N(C)C)o1` was tested, and the Potency was “inactive”.
With `Cn1cc(/C=C2\SC(=O)N(c3ccccc3)C2=O)c2ccccc21` the Potency was “inactive”.
In the case of `Nc1cccc2c1C(=O)N(Cc1nnc(-c3ccccc3Br)o1)C2=O`, the Potency was “inactive”.
`CC1CN(C(=O)COC(=O)c2ccc(NC(=O)CC#N)cc2)CC(C)O1` (stereo not drawn) was tested, and the Potency was “inactive”.
In the case of `Cn1nc(NC(=O)C(F)(F)F)c2ncc(-c3ccc(Cl)cc3)nc21`, the Potency was “inactive”.
In the case of `COc1ccc(COc2ncnc3ccc(Br)cc23)cc1F`, the Potency was “inactive”.
`S=C(c1ccc(-c2ccc(Br)cc2)o1)N1CCOCC1` was tested, and the Potency was “inactive”.
With `CCn1nc(NC(=O)c2cccs2)c2cc3ccccc3nc21` the Potency was “inactive”.
For `COc1ccc2nc(C)cc(N/N=C/c3cccc(OC)c3O)c2c1`, the Potency was 35.5 µM (active).
`Cc1c(C2(O)CCCCC2)[nH]c2cc(C(F)(F)F)ccc12` was tested, and the Potency was 35.5 µM (active).
In the case of `Cc1c(O)ccc2c(CN3CCN(Cc4ccccc4)CC3)cc(=O)oc12`, the Potency was “inactive”.
For `CCOc1ccc(NC(=O)c2cc3ccccc3cc2O)cc1`, the Potency was “inactive”.
With `Oc1ccccc1/C=N/n1c(S)nnc1-c1ccccc1` the Potency was “inactive”.
With `Nc1ccc2nn(-c3ccccc3)nc2c1` the Potency was “inactive”.
In the case of `CCOC(=O)/C=c1\s/c(=C\c2ccc3cc(OC)ccc3c2)c(=O)n1CC(=O)NCc1ccc2c(c1)OCO2`, the Potency was “inactive”.
In the case of `O=C(O)c1ccccc1Cc1nc(O)c2ccc(Cl)cc2n1`, the Potency was “inactive”.
For `Brc1cc(Br)c2nc(-c3ccc(N4CCOCC4)cc3)ccc2c1`, the Potency was “inactive”.
`COc1ccc(C(=O)OCc2ccc(C)cc2)cc1S(=O)(=O)N1CCOCC1` was tested, and the Potency was “inactive”.
In the case of `COc1cccc(Nc2nc(C(N)Cc3ccc(C(F)(F)F)cc3)cs2)n1` (stereo not drawn), the Potency was 31.6 µM (active).
In the case of `CC(C)(C)NC(=O)NCc1cccnc1`, the Potency was “inactive”.
`Cc1ccc(NC(=O)c2cccc(Oc3ccc([N+](=O)[O-])cc3)c2)c(C(=O)O)c1` was tested, and the Potency was “inactive”.
With `CC(C)CC1C(=O)N(Cc2cn(Cc3ccco3)nn2)CCS(=O)(=O)N1Cc1ccc(-c2ccc(F)nc2)cc1` (stereo not drawn) the Potency was 25.1 µM (active).
In the case of `COc1ccc(-n2c(=O)c3ccccc3n(CC(=O)Nc3cccc(OC)c3)c2=O)cc1`, the Potency was 39.8 µM (active).
For `Cc1cc(NC(=O)CSc2nc(=O)cc(N)n2-c2ccc(C)c(C)c2)no1`, the Potency was “inactive”.
With `COc1cc2c(cc1OC)C(c1ccc(-c3ccccc3Cl)o1)=NCC2` the Potency was 39.8 µM (active).
In the case of `Cc1nc2nc(-c3cccs3)cn2nc1C`, the Potency was “inactive”.
In the case of `O=C(Nc1cccc(-c2cn3c(n2)SCC3)c1)c1ccc2c(c1)OCO2`, the Potency was “inactive”.
In the case of `COc1ccc(OC)c2sc(N(CCCN(C)C)C(=O)CCS(=O)(=O)c3ccccc3)nc12`, the Potency was 25.1 µM (active).
For `CC(Sc1nc[nH]n1)C(=O)Nc1cc(C(F)(F)F)ccc1Cl` (stereo not drawn), the Potency was “inactive”.
`c1cncc(Nc2c3ccccc3nc3ccccc23)c1` was tested, and the Potency was “inactive”.
With `COC(=O)c1sc2ccccc2c1NC(=O)c1ccc(S(=O)(=O)N2CCCC(C)C2)cc1` (stereo not drawn) the Potency was “inactive”.
For `CC(=O)N/N=C/c1cc(C(C)(C)C)cc(/C=N/NC(C)=O)c1O`, the Potency was “inactive”.
In the case of `Cc1ccc(NC(=S)N/N=C/c2ccc([N+](=O)[O-])s2)cc1`, the Potency was 39.8 µM (active).
For `C=CCN1c2ccccc2Sc2cnccc21`, the Potency was “inactive”.
`CCOc1ccc(CC(=O)Nc2c(C(=O)c3ccccc3)oc3ccc(Cl)cc23)cc1OCC` was tested, and the Potency was “inactive”.
For `CCOc1ccc(-c2cn3c(n2)sc2cc(C(=O)NCCCN4CCCCCC4)ccc23)cc1`, the Potency was 22.4 µM (active).
In the case of `COc1ccc(OC)c(NC(=O)Nc2nc(C(N)CCc3ccccc3)cs2)c1` (stereo not drawn), the Potency was 39.8 µM (active).
`CC(C)N1CCc2c(sc(NC(=O)c3cc(-c4cccs4)nc4ccccc34)c2C(N)=O)C1` was tested, and the Potency was 33.6 µM (active).
`CCC[C@@H](CNC)NC[C@H](Cc1ccccc1)NCCCCc1ccccc1` was tested, and the Potency was 39.8 µM (active).
For `Cc1ccc(CCNC(=O)c2cc(S(=O)(=O)N3CCOCC3)cn2C)cc1`, the Potency was “inactive”.
In the case of `COc1ccc(/C=N/NC(=O)CCn2nnc3ccccc32)cc1`, the Potency was “inactive”.
For `N#Cc1c2ccc(OCC(N)=O)cc2n2ccccc12`, the Potency was “inactive”.
For `Cc1[nH]c2ccccc2c1/C=C/c1nc2ccccc2c(=O)n1CCO`, the Potency was “inactive”.
`COc1ccc(C2CC(c3cccc(C(F)(F)F)c3)=NN2c2ccc(S(N)(=O)=O)cc2)cc1` (stereo not drawn) was tested, and the Potency was “inactive”.
In the case of `CCOc1ccc(C2=CC(c3cc(Br)ccc3F)n3ncnc3N2)cc1Cl` (stereo not drawn), the Potency was “inactive”.
In the case of `CCCCCCc1cc2cc(C(=O)NC)c(=N)oc2cc1O`, the Potency was “inactive”.
In the case of `N=c1c(C(=O)NCc2ccc(F)cc2)cc2c(=O)n3ccccc3nc2n1Cc1cccnc1`, the Potency was “inactive”.
With `CCOC(=O)c1c(N=C(S)N2CCOCC2)sc(C)c1C` the Potency was “inactive”.
With `O=C(Nc1ccccc1)N(C1=NCCC1)c1ccccc1` the Potency was “inactive”.
For `CC(C)OC(=O)c1ccc(NCc2cc(O)ccc2O)cc1`, the Potency was 29.9 µM (active).
In the case of `CCN1CCN(Cc2ccc(NC(=O)c3ccc(C)c(NC(=O)c4cccc5[nH]ccc45)c3)cc2C(F)(F)F)CC1`, the Potency was 35.5 µM (active).
With `CC(C)(C)NC(=O)C(c1cccnc1)N(C(=O)c1csnn1)c1ccccc1` (stereo not drawn) the Potency was “inactive”.
`CC(=O)c1ccc(OCc2cc(C(=O)N3CCC(c4ccncc4)CC3)no2)cc1` was tested, and the Potency was “inactive”.
In the case of `CCOC(=O)c1c(N=C(S)Nc2ccccc2)sc2c1CCN(CC)C2`, the Potency was “inactive”.
For `O=C(Cc1csc(Nc2nc(S)nc3ccccc23)n1)N1CCN(c2cccc(C(F)(F)F)c2)CC1`, the Potency was “inactive”.
For `COc1cc2nc(/C=C/c3ccc(N(C)C)cc3)sc2cc1SC`, the Potency was “inactive”.
`COc1ccc(CCn2c(C)cc(C(=O)CCl)c2C)cc1OC` was tested, and the Potency was 39.8 µM (active).
With `O=[N+]([O-])c1ccc(CSc2ncnc3ccccc23)cc1` the Potency was “inactive”.
With `O=C(COc1ccc(Br)cc1)NNC(=O)c1ccc(-n2cncn2)c([N+](=O)[O-])c1` the Potency was “inactive”.
`COc1ccc(NC(=O)N(C)[C@H]2C[C@H]3c4[nH]c5ccc(-c6cccc(C)c6)cc5c4CCN3C[C@H]2[C@H](C)O)cc1` was tested, and the Potency was 39.8 µM (active).
For `N=C(NOC(=O)CCCOc1ccccc1)c1cccc(Br)c1`, the Potency was “inactive”.
`Cc1cc(C)c(C#N)c(SCC(=O)C2CC2)n1` was tested, and the Potency was “inactive”.
In the case of `CN(C(=O)CN1C(=O)c2cccc(N)c2C1=O)C1CCCCC1`, the Potency was “inactive”.
`Oc1nc(/C=C/c2cccc3ccccc23)nc2ccccc12` was tested, and the Potency was “inactive”.
`N=c1n(CCN2CCCC2)c2ccccc2n1CC(O)c1ccc(Cl)c(Cl)c1` (stereo not drawn) was tested, and the Potency was 31.6 µM (active).
In the case of `CN1C(=O)NC(NS(=O)(=O)c2ccc(N)cc2)(C(F)(F)F)C1=O` (stereo not drawn), the Potency was “inactive”.
`CC(C)(C)N(NS(=O)(=O)c1ccc(F)cc1)c1ccccc1` was tested, and the Potency was “inactive”.
In the case of `CCCC(=O)NC(c1ccc(OC)cc1)c1ccc2cccnc2c1O` (stereo not drawn), the Potency was “inactive”.
`CCCCNC(=O)c1cc2c(=O)n3cccc(C)c3nc2n(Cc2ccccc2)c1=N` was tested, and the Potency was “inactive”.
With `NC[C@@H]1O[C@H](C23CC4CC(CC(C4)C2)C3)Cc2c1ccc(O)c2O` the Potency was 31.6 µM (active).
In the case of `COc1ccc(NC(=O)c2c(NCc3cccc(F)c3)sc3c2CCC3)c(OC)c1`, the Potency was 25.1 µM (active).
`CCCc1cnc(Nc2nc(C(N)Cc3ccc(C(F)(F)F)cc3)cs2)nc1` (stereo not drawn) was tested, and the Potency was 22.4 µM (active).
